Screens as filed in PubChem.
CHT block: inhibitors of human choline transporter CHT | hit rate 0.86% among 310,000 | AID 488975, 2010 | CHT-expressing cells, membrane potential dye, choline response; active compounds read low | High affinity choline transporter 1 (Homo sapiens), Q9GZV3 | B-score at 10 µM;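 active = B-score over 3 SD under the library average, and starting fluorescence ratio not unusually high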;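 note: choline stimulus applied at its EC90 after an EC20 pre-addition; B-score computed on integrated fluorescence ratio after choline addition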
Target sequence (Q9GZV3 whole entry, looked up): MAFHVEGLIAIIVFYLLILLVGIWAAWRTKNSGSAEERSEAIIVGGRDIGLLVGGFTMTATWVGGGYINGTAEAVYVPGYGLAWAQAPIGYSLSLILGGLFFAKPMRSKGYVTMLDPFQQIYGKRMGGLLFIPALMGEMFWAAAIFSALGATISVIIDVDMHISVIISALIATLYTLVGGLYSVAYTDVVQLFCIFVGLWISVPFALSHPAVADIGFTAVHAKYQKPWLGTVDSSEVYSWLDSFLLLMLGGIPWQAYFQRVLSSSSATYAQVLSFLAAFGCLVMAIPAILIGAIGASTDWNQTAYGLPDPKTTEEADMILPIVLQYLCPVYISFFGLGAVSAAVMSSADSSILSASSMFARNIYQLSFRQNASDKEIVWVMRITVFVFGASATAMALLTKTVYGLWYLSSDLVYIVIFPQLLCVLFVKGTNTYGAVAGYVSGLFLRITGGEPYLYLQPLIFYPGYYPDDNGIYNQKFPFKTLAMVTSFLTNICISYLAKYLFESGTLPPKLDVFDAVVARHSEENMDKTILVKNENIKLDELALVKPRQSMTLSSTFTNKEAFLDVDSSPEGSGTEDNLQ
MIN6 prolif-1: inducers of MIN6 beta-cell proliferation, primary screen, ATP luminescence, uHTS; proliferation, % at 10 µM; AID 2380, 2010; hit rate 0.29% among 330,000; MIN6 cells proliferation, ATPlite luminescence, 48 h; cells starved in 0.2% serum; 100% = growth in 10% serum;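 active = compounds whose signal lies at least 3.5 SD above the mean of all wells on their plate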
CHT PAM: CHT positive allosteric modulators, primary screen, cell-based, membrane potential dye, choline EC20; hit rate 0.49% among 310,000; B-score at 10 µM; High affinity choline transporter 1 (Homo sapiens), Q9GZV3; CHT-expressing cells; active compounds read high; LV-AA mutant CHT in HEK293 cells;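 active = initial fluorescence not abnormally high and integrated response B-score, plate-corrected, over 3 SD above library mean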
H9c2 TAG inh: inhibitors of triacylglycerol accumulation, primary screen, cell-based, uHTS, fluorescence, H9c2; H9c2 cells, Nile Red lipid (TAG) fluorescence; cells loaded with 200 µM oleic acid; inhibition, % at 12.5 µM; hit rate 0.66% among 230,000; AID 651582, 2012;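 active = pattern-corrected inhibition of lipid staining of at least 50% with the nuclear-stain viability signal not falling by more than 50%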
MIN6 prolif-2: inducers of beta-cell proliferation in MIN6, confirmation, MIN6 cells, mouse. proliferation increase, % at 50 µM. shares compounds with MIN6 prolif-1. 920 tested, under 10 active. ATPlite luminescence, 48 h; cells kept in 0.2% serum; scaled between 0.2% and 10% serum;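 active = proliferation increase above 40% at any of the four tested concentrations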
Large screens that a line does not name were inactive (follow-up assays come after a bar, where shown). Shown are actives, neighbours in structure and some others; about 1.7% of the full set was active somewhere.

O=c1cc(-c2ccccc2Cl)oc2c(NS(=O)(=O)c3cc(Cl)cc(Cl)c3O)ccc(O)c12	CHT block -9.8
Cc1cc(C)c2[nH]c(=O)c(C(c3nnnn3CC3CCCO3)N3CCC(C)CC3)cc2c1 (centres undefined)	none (no result: H9c2 TAG inh)
CCN1CCN(C(=S)Nc2cc(S(=O)(=O)N(CC)CC)ccc2C)CC1	none
CSc1cccc(NC(=S)N(CCCN2CCCC2)Cc2cccn2Cc2ccc(Cl)cc2)c1	H9c2 TAG inh 57
C/C(=N\NS(=O)(=O)c1ccc(C)cc1)c1cc2ccccc2oc1=O	MIN6 prolif-1 8.4 | MIN6 prolif-2 inactive
COc1ccc(CCNC(=O)CCc2cn(C)c3ccccc23)c(OC)c1OC	none (no result: H9c2 TAG inh)
CCCC(=O)NC(c1ccc(C)cc1)c1ccc2cccnc2c1O (centres undefined)	H9c2 TAG inh 61
COc1ccccc1C1=Nn2c(nnc2C2CCCCC2)SC1	none
COc1cc(/C=N\NC(=O)CNC(=O)C2COc3ccccc3O2)ccc1O (centres undefined)	none (no result: H9c2 TAG inh)
Cc1ccc(NC(=O)c2ccc(C)c(S(=O)(=O)N3CCOCC3)c2)nc1	MIN6 prolif-1 13 | MIN6 prolif-2 inactive
Cn1c2ccccc2c2c(C(=O)NCC3CCCO3)cn(C3CCCC3)c(=O)c21 (centres undefined)	none
c1ccc2sc(NC3=NCN(CC4CCCO4)CN3)nc2c1 (centres undefined)	none
COc1ccc(NC(=S)N(Cc2ccc(C(=O)O)cc2)Cc2ccc(OC)c(OC)c2)cc1	MIN6 prolif-1 9.2 | MIN6 prolif-2 inactive
Fc1ccc2[nH]c3c(NCc4ccccc4)ncnc3c2c1	none (no result: H9c2 TAG inh)
O=C(Cc1ccccc1)N/N=C/c1cc(Br)cc(Br)c1O	none (no result: H9c2 TAG inh)
COc1ccc(N(C(=O)CNC(=O)c2cccs2)C(C(=O)NC2CCCC2)c2ccncc2)cc1 (centres undefined)	MIN6 prolif-1 7.3 (no result: H9c2 TAG inh) | MIN6 prolif-2 inactive
COc1ccc(CN2CCCCC2c2cccnc2)c(OC)c1C (centres undefined)	MIN6 prolif-1 6.7 (no result: H9c2 TAG inh) | MIN6 prolif-2 inactive
COc1cc(CNC2CCCCCCC2)cc(Br)c1OCC#N	none (no result: H9c2 TAG inh)
CN(C)CCCN(C(=O)c1ccc(S(=O)(=O)N2CCc3ccccc3C2)cc1)c1nc2ccc(F)cc2s1	H9c2 TAG inh 57
O=C(c1ccc2c(=O)n3c(nc2c1)CCC3)N1CCN(S(=O)(=O)c2ccccc2Br)CC1	none (no result: CHT block, MIN6 prolif-1, CHT PAM)
CC(=O)NCCc1nc2cc(NC(=O)COc3ccc(C)cc3)ccc2n1C	MIN6 prolif-1 9.2 (no result: H9c2 TAG inh) | MIN6 prolif-2 inactive
CCCc1nnc2n1N=C(c1ccc(OC)c(OC)c1)CS2	CHT block -5 (no result: H9c2 TAG inh)
c1ccc(C[n+]2csc3ccccc32)cc1	none (no result: H9c2 TAG inh)
COC(=O)c1sccc1NC(=O)c1ccc(OC)cc1OC	MIN6 prolif-1 7.8 (no result: H9c2 TAG inh) | MIN6 prolif-2 inactive
COc1cccc(C(NC(C)=O)c2nc(-c3cccc(C#N)c3)cs2)c1 (centres undefined)	none (no result: CHT block, MIN6 prolif-1, CHT PAM)
O=C(c1cccc2ccccc12)n1nnc2ccccc21	MIN6 prolif-1 10 (no result: H9c2 TAG inh) | MIN6 prolif-2 inactive
O=c1[nH]c2ccc(Cl)cc2c(=O)n1Cc1ccco1	MIN6 prolif-1 7.2 | MIN6 prolif-2 inactive
CCCCN(C)C(=O)c1sc(=O)n(Cc2c(C)cccc2C)c1C	none (no result: CHT block, MIN6 prolif-1, CHT PAM)
O=C(CN(C(=O)CCC(=O)Nc1nccs1)c1ccc2c(c1)OCO2)NCc1ccccc1	none (no result: H9c2 TAG inh)
Cc1cccc(C(C(=O)NC2CCCC2)N(C(=O)c2csnn2)C2CC2)c1 (centres undefined)	none (no result: H9c2 TAG inh)
CC(=O)c1sc(N/N=C\c2ccc(N(C)C)cc2)nc1C	MIN6 prolif-1 6.6 (no result: H9c2 TAG inh) | MIN6 prolif-2 inactive
CCCCNC(=S)NNC(=O)c1csc(C)c1CC	MIN6 prolif-1 0.0 (no result: H9c2 TAG inh) | MIN6 prolif-2 inactive
Cc1nn(-c2ccccc2)c(C)c1C(=O)N1CCN(S(=O)(=O)c2ccccc2)CC1	MIN6 prolif-1 12 (no result: CHT block, CHT PAM) | MIN6 prolif-2 inactive
CN(C)CCCN(C(=O)c1cc(-c2cccs2)nc2ccccc12)c1nc2ccc(F)cc2s1	H9c2 TAG inh 60
COc1ccccc1C(=O)NC(=O)COC(=O)c1nc(Cl)ccc1Cl	none
CN(CC(=O)Nc1c(Cl)cccc1Cl)C(=O)CCNS(=O)(=O)c1ccccc1C(F)(F)F	MIN6 prolif-1 12 | MIN6 prolif-2 inactive
Cc1cc(C)nc(S/C=C/C(=O)c2ccccc2F)n1	H9c2 TAG inh 75
O=C(Nc1ccccc1N1CCN(C(=O)c2ccccc2)CC1)c1ccc([N+](=O)[O-])o1	none (no result: CHT block, CHT PAM, H9c2 TAG inh)
COc1ccc(NC(=O)c2ccccc2NS(=O)(=O)c2ccc(C)cc2)c([N+](=O)[O-])c1	MIN6 prolif-1 6.2 (no result: H9c2 TAG inh) | MIN6 prolif-2 inactive
CN(C)c1ccc(C(=O)Nc2ccc(S(=O)(=O)NC3=NCCCCC3)cc2)cc1	none (no result: H9c2 TAG inh)
Cc1ccccc1-c1nc(CN2CCN(C(=O)c3ccco3)CC2)c(C)o1	MIN6 prolif-1 8.9 | MIN6 prolif-2 inactive
Cc1cc(C)c2sc(N(CCCN(C)C)C(=O)c3ccc(S(=O)(=O)N4CCCc5ccccc54)cc3)nc2c1	H9c2 TAG inh 56
COc1ccc(S(=O)(=O)N2CCc3ccccc32)cc1OC	none (no result: H9c2 TAG inh)
Cc1ccn2c(NC(=O)c3ccccc3)c(-c3cccs3)nc2c1	none (no result: H9c2 TAG inh)
Cn1c(=O)c2c(ncn2CC(=O)NC2CCCCC2)n(C)c1=O	MIN6 prolif-1 11 | MIN6 prolif-2 inactive
Cc1cccn2c(=O)c3cc(C#N)c(=O)n(Cc4cccnc4)c3nc12	none (no result: CHT block, MIN6 prolif-1, CHT PAM)
CCCCNC(=O)Nc1nnc(C(C)(C)C)s1	MIN6 prolif-1 5.1 | MIN6 prolif-2 inactive
Fc1ccccc1NC(=S)N1CCN(Cc2ccc3c(c2)OCO3)CC1	MIN6 prolif-1 7.4 | MIN6 prolif-2 inactive
O=C(Cn1ncc(Cl)c(Cl)c1=O)NC(=O)NC1CCCCC1	H9c2 TAG inh 56 (no result: CHT block, CHT PAM)
CCCCOc1ccc(C2OC34CCCCC3C(C#N)(C#N)C2(C#N)C(=N)O4)cc1 (centres undefined)	MIN6 prolif-1 9.8
CCN(CC)C(=O)COc1ccc2c3c(c(=O)oc2c1C)CCCC3	none
COc1ccc(OC)c(S(=O)(=O)N2CCC(C(=O)N3CCCC3)CC2)c1	none (no result: H9c2 TAG inh)
COc1ccc(NS(=O)(=O)c2cc(NC(=O)/C=C/c3ccccc3OC)ccc2N2CCCCC2)cc1	none (no result: H9c2 TAG inh)
CC1CCCC(NC(=O)CN(C)CC(=O)Nc2cccc(F)c2)C1C (centres undefined)	none (no result: CHT block, CHT PAM)
COc1ccc(CCn2c(=N)c(S(=O)(=O)c3ccc(C)cc3)cc3c(=O)n4ccccc4nc32)cc1	MIN6 prolif-1 13 (no result: H9c2 TAG inh) | MIN6 prolif-2 inactive
COc1ccccc1C(=O)C1CCCN(C(=O)c2ccco2)C1 (centres undefined)	none (no result: H9c2 TAG inh)
COc1ccc(C(=O)COC(=O)c2cc([N+](=O)[O-])ccc2N2CCOCC2)c(OC)c1	MIN6 prolif-1 12 | MIN6 prolif-2 inactive
COc1ccc(C(=O)COC(=O)c2cc(S(=O)(=O)N3CCCCC3)ccc2N2CCOCC2)c(OC)c1	MIN6 prolif-1 11 | MIN6 prolif-2 inactive
